The supplement of paper PMC11624193, “Coupling cellular drug-target engagement to downstream pharmacology with CeTEAM” (Nature Communications, 2024)
Structures can show the parent of a compound that is named as a salt.

molecular target: PARP1 L713F-nLuc biosensor (HCT116) (UniProt P09874); assay: PARP1 L713F-nLuc/akaLuc ratio relative to DMSO control (biosensor stabilization) (fold change); higher = more PARP1 biosensor stabilization (target engagement / stabilizer), active = hit call of the paper; settings: stock concentration (mM; final µM = stock mM x 1): 10; 24 h
Sequence (P09874 whole entry L713F, looked up): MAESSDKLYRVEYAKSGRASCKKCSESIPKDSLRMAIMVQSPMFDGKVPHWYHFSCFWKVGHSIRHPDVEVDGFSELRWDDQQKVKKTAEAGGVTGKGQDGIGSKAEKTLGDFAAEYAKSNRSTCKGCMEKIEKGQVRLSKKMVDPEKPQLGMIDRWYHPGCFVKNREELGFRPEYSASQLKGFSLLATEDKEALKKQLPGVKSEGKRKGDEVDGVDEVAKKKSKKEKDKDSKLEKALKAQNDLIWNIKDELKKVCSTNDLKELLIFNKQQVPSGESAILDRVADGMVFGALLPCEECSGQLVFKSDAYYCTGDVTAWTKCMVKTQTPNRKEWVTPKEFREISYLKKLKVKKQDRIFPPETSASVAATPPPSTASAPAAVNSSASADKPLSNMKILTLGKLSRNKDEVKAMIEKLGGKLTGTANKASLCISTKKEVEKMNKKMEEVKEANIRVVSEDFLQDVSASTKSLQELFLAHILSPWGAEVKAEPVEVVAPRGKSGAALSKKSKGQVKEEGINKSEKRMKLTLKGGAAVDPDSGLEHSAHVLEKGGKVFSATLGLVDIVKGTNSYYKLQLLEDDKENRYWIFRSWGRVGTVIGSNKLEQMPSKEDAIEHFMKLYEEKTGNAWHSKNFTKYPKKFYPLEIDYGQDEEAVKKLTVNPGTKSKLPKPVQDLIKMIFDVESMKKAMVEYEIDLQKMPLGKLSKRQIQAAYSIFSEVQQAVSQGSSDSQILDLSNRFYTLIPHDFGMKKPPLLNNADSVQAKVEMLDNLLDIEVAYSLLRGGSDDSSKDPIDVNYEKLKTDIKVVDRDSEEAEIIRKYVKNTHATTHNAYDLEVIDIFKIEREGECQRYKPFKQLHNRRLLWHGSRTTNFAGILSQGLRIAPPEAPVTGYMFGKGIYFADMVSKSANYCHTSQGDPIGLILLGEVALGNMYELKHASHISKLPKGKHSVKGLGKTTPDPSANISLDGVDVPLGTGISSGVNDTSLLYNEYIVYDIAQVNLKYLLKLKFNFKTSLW

Row | SMILES | PARP1 L713F-nLuc/akaLuc ratio
1 | NC(=O)c1ccccc1Nc1ccccc1 | 0.795 (inactive)
2 | NC(=O)c1ccccc1 [Benzamide] | 1.08 (inactive)
3 | CC(=O)Nc1cc(Oc2ccc3c(nc(Nc4ccc(F)cc4F)n3C)c2C)ccn1 | 0.89 (inactive)
4 | CCS(=O)(=O)N1CC(CC#N)(n2cc(-c3ncnc4[nH]ccc34)cn2)C1 [Baricitinib (phosphate)] | 1.19 (inactive)
5 | CN(C)CCCNC(=O)c1ccc(-c2cc(O)c3ncccc3c2)cc1 | 0.5 (inactive)
6 | CCCCCCCCCCCCCC(=S)NCCCC[C@H](NC(=O)OCc1ccccc1)C(=O)Nc1ccccc1 [Thiomyristoyl] | 1.08 (inactive)
7 | CN1CCCN(C(=O)c2cccc(-c3ccc(/C=C4/C(=O)Nc5ccc(Cl)cc54)o3)c2)CC1 [CX-6258 (hydrochloride)] | 0.53 (inactive)
8 | O=C(O)[C@]1(Cc2cccc(Nc3nccs3)n2)CC[C@@H](Oc2cccc(Cl)c2F)CC1 | 1.05 (inactive)
9 | CN(C)C(=N)NC(=N)N [Metformin] | 1.5 (inactive)
10 | CC[C@H](NC(=O)[C@H](C)NC)C(=O)N1C[C@@H](O)C[C@H]1Cc1c(-c2[nH]c3cc(F)ccc3c2C[C@@H]2C[C@H](O)CN2C(=O)[C@H](CC)NC(=O)[C@H](C)NC)[nH]c2cc(F)ccc12 [Birinapant] | 0.946 (inactive)
11 | O=C(NCCCc1ccccc1)c1cccc(-c2cc(O)c3ncccc3c2)c1 | 0.729 (inactive)
12 | COC(=O)/C=C/c1ccccc1 [Methyl cinnamate] | 1.29 (inactive)
13 | CN(C)C[C@@H]1CCn2cc(c3ccccc32)C2=C(C(=O)NC2=O)c2cn(c3ccccc23)CCO1 [Ruboxistaurin (hydrochloride)] | 0.778 (inactive)
14 | Cc1ccc(OCCSc2ncccn2)c(Br)c1 [ZLN024 (hydrochloride)] | 0.863 (inactive)
15 | CNC(=O)c1cc(Oc2ccc(NC(=O)Nc3ccc(Cl)c(C(F)(F)F)c3)c(F)c2)ccn1 [Regorafenib (BAY 73-4506)] | 0.687 (inactive)
16 | CC1(C)CN(C(=O)c2ccc(-c3cccc4nc(NC(=O)C5CC5)nn34)cc2)C1 [Solcitinib] | 0.98 (inactive)
17 | NC(=O)c1cccnc1 [Nicotinamide] | 0.942 (inactive)

Row | SMILES | PARP1 L713F-nLuc/akaLuc ratio
18 | COc1cc2c(cc1OC)-c1c(C)c3ccc(OC)c(OC)c3c[n+]1CC2 [Dehydrocorydaline] | 0.741 (inactive)
19 | CNC(=O)c1cnc(NC(=O)C2CC2)cc1Nc1cccc(-c2ncc(F)cn2)c1OC | 0.696 (inactive)
20 | CCN(CC)C(=S)SSC(=S)N(CC)CC [Disulfiram] | 0.658 (inactive)
21 | COc1cc2c(NC3CCN(C)CC3)nc(N3CCCN(C)CC3)nc2cc1OCCOCCN(C)C | 1.43 (inactive)
22 | CC(=O)N[C@@H](CCCCN)C(=O)Nc1ccc2c(C)cc(=O)oc2c1 | 0.736 (inactive)
23 | Cc1nc(-c2cccnc2)sc1C(=O)Nc1ccccc1-c1cn2c(CN3CCOCC3)csc2n1 | 0.883 (inactive)
24 | CN[C@@H](C)C(=O)N[C@H]1CN(C(=O)CC(C)C)CC[C@H]2CC[C@@H](C(=O)NC(c3ccccc3)c3ccccc3)N2C1=O | 0.738 (inactive)
25 | CCOc1ccn(-c2ccc(F)cc2)c(=O)c1C(=O)Nc1ccc(Oc2ccnc(N)c2Cl)c(F)c1 | 1 (inactive)
26 | C#Cc1cccc(Nc2ncnc3cc4c(cc23)OCCOCCOCCO4)c1 [Icotinib] | 0.808 (inactive)
27 | CC(=O)Nc1ccc(NC(=S)NC(=O)c2ccc(C(C)(C)C)cc2)cc1 [Tenovin-1] | 0.509 (inactive)
28 | N#CCC1CCN(c2nc(Nc3ccc(N4CCC(O)CC4)cc3)c3c(=O)[nH]ncc3n2)CC1 [Gusacitinib] | 0.883 (inactive)
29 | Cc1cc(C)cc(Oc2ccc(CNC(=O)[C@H](C)N)cc2C)c1 | 1.24 (inactive)
30 | Cc1cc(CN)cc(C)c1-c1ncn(C)c1-c1ccnc2cc(F)ccc12 [BI-9321 (trihydrochloride)] | 0.66 (inactive)
31 | COc1cc2c(NC3CCN(C4CCCCC4)CC3)nc(N3CCCN(C(C)C)CC3)nc2cc1OCCCN1CCCCC1 | 0.886 (inactive)
32 | COc1ccc(C2(CNC(=O)c3ccc(NC(=O)c4ccco4)cc3)CCOCC2)cc1 | 1.23 (inactive)
33 | Cc1cc(C(C)Nc2ccccc2)c2nc(N3CCOCC3)cc(=O)n2c1 (centres undefined) | 0.773 (inactive)
34 | COc1cc([C@@H]2c3cc4c(cc3[C@@H](O[C@@H]3O[C@@H]5CO[C@@H](C)O[C@H]5[C@H](O)[C@H]3O)[C@H]3COC(=O)[C@H]23)OCO4)cc(OC)c1O [Etoposide] | 0.601 (inactive)
